From PubChem BioAssay
An excerpt weighted towards active compounds, which were near 19% of everything screened.
HT1080-NT tox: qHTS for induction of synthetic lethality in tumor cells producing 2HG: qHTS for the HT-1080-NT fibrosarcoma cell line. HT-1080-NT fibrosarcoma viability, CellTiter-Glo ATP luminescence, 48 h. Potency, µM (top dose mostly 46.1 µM), usual class: cytotoxic. 360,000 tested, 1.6% active. AID 686970, 2013;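 further: NT is the 2HG producing partner of a matched IDH1 knockdown line; nearly all actives have a fitted effect of over 55% in size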
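HT-1080-NT fibrosarcoma cells (2HG-overproducing), 750 cells/well in RPMI with 5% FBS, dosed after 2 h and incubated 48 h at 37C. CellTiter-Glo luminescence normalized to DMSO and no-cell wells; concentration-response curves fitted and classed.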
ELG1 DNA repair: qHTS screen for small molecules that inhibit ELG1-dependent DNA repair in human embryonic kidney (HEK293T) cells expressing luciferase-tagged ELG1; AID 504467, 2011; 330,000 tested, 2.3% active; HEK293T ELG1-luciferase reporter, luminescence, 16 h; DNA damage induced by 5-fluorouridine; Potency, µM (doses to about 46.1 µM), most hits filed as inhibitors; further: nearly all actives have a fitted effect of over 55% in size
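Quantitative HTS, concentration-response format. 2,000 cells/well co-treated with 5-fluorouridine and compound, 16 hr in 5% CO2 at 37 °C; ONE-Glo luminescence read after 30 min.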
TDP1 cell CPT: qHTS for Inhibitors of human tyrosyl-DNA phosphodiesterase 1 (TDP1): qHTS in cells in presence of CPT | chicken DT40 Tdp1-/-;hTDP1 cells + 20 nM CPT, ATP luminescence, 48 h | Potency, µM (highest dose often 46.2 µM), hits mostly inhibitors | 420,000 tested, 12% active; further: nearly all actives have a fitted effect of over 55% in size
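Chicken DT40 Tdp1-/- cells complemented with human TDP1, 400 cells/well, exposed to compounds plus 20 nM camptothecin for at least 48 h at 37 C; viability read as ATP content by CellTiter-Glo luminescence.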
HT1080 IDH1KD tx: qHTS for induction of synthetic lethality in tumor cells producing 2HG: qHTS for the HT-1080-IDH1KD cell line; HT-1080 IDH1 knockdown viability, ATP luminescence, 48 h; Potency, µM (doses to about 46.1 µM), hits mostly cytotoxic; 360,000 tested, 2% active; AID 686971, 2013
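Assay cells: HT-1080 with IDH1 knockdown, 750 per well, RPMI/5% FBS. Exposure: 48 h at 37 °C following 2 h pre-incubation. Read: CellTiter-Glo luminescence; fitted concentration-response, curve class assigned.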
DT40 TDP1 no CPT: qHTS for Inhibitors of human tyrosyl-DNA phosphodiesterase 1 (TDP1): qHTS in cells in absence of CPT | Potency, µM (top dose mostly 46.2 µM), most hits filed as inhibitors | DT40 Tdp1-/- hTDP1 cells, no CPT, ATP luminescence, 48 h | 420,000 tested, 15% active; further: nearly all actives have a fitted effect of over 55% in size
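DT40 Tdp1-/-;hTDP1 cells, no CPT (DMSO vehicle only), 400 cells/well; compounds pin-transferred; ≥48 hr, 37 °C; CellTiter-Glo 30 min RT dark, luminescence read.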
IL1B secr inh: qHTS for Inhibitors of Inflammasome Signaling: IL-1-beta AlphaLISA Primary Screen; AID 743279, 2014; activity change, % at 57.5 µM; THP-1 LPS/ATP IL-1B secretion, AlphaLISA, 16 h; hits give low values; 360,000 tested, 4.7% active; in the data active means activity change below about -50%; inconclusive means mostly about -30% to -49%
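THP-1 cells pretreated 1 hr with compounds (up to 57.5 uM final), then stimulated with LPS (250 ng/mL final) plus ATP (1.25 mM final); secreted IL-1B measured by AlphaLISA after 16 hr, decreased signal indicating inhibition.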
Numbers stand for hits; 0 = inactive; ? = inconclusive; - = no result shown; ! = not confirmed by another sample; [ ] = remark or other dose. Unless noted, the call rests on the fitted dose curve; in most records, active means well fitted curve in the direction sought with a large enough effect; inconclusive means small, poorly fitted or top-dose-only effect, or another doubt; inactive means no such curve, though single readings can be large; an effect the other way counts as inactive or inconclusive.

SMILES | HT1080-NT tox | ELG1 DNA repair | TDP1 cell CPT | HT1080 IDH1KD tx | DT40 TDP1 no CPT | IL1B secr inh
Cc1cccc(-c2nc(CCNC(=O)Cc3ccc(F)cc3)cs2)c1 | - | - | ? | - | 23µM | -
O=c1c2oc3ccccc3c2n(Cc2ccccc2)c(=O)n1Cc1ccco1 | - | - | 0 | - | 0 | -
CCOC(=O)Cc1cn2c(=O)cc(CSCC(=O)Nc3ccc(C)c(C)c3)nc2s1 | 0 | 0 | 18µM | 0 | ? | 0
O=C(CCn1c(=O)c2ccccc2n(CC(=O)NCCC2=CCCCC2)c1=O)NCc1ccco1 | 0 | 0 | 0 | 0[9.24 µM] | ? | 0
Cc1ccccc1-n1nc(CSc2nc3ccccc3[nH]2)c(-c2ccccc2)c1N | 0 | ? | ? | 0 | ? | 0
N#CC1=C(N)SC(N)=C(C#N)C1c1ccc(C(F)(F)F)cc1 | - | 0 | - | - | - | -
CN1CCN(CCOc2cccc(Cl)c2)CC1 | 0 | 0 | 0 | 0 | 0 | 0
CCOP(=O)(OCC)C(Nc1ccccc1)c1ccc2c(c1)OCO2 (configuration not stated) | 0 | ? | 13µM | 0 | ? | 0
CCN1CCN(C(CC(C)C)c2nnnn2CS(=O)(=O)c2ccc(C)cc2)CC1 (configuration not stated) | 0 | 0 | 0 | 0 | 0 | -73
O=Cc1cn(-c2ccccc2)nc1-c1ccccc1 | 0 | ? | ? | 0 | ? | 0
COc1ccc(/C=C/C(=O)NC(=S)NNC(=O)c2ccco2)cc1 | 0 | 0 | 15µM | 0 | 21µM | 0
COc1ccc(CN(C)C(=O)CCN(c2ccccc2)S(=O)(=O)c2ccc(C)cc2)c(OC)c1 | 0 | ? | 21µM | 0 | 23µM | 0
Cc1ccc(-n2c(=O)c3c(c4cc(C)ccc4n3C)n(CC(=O)Nc3c(C)cccc3C)c2=O)cc1 | - | - | 0 | - | 0 | -
CC(C)C[C@H]1CNC(=S)N1C[C@H]1CCCN1C[C@H](CC(C)C)N1C[C@H](Cc2ccccc2)N(CCc2ccccc2)C1=S | ? | - | ? | 0 | 21µM | ?
CCOC(=O)c1c(C)oc2ncnc(NCCc3ccccc3)c12 | - | - | 21µM | - | 23µM | -
O=C(CSc1nnc(SCc2ccccc2Cl)s1)N/N=C/c1c[nH]c2ccccc12 | 0 | 0 | 26µM | 0 | ? | 0
COc1cccc(OC)c1C(=O)Nc1cccc(-c2nc3ccccc3[nH]2)c1 | 0 | 0 | ? | 0 | 18µM | 0
COc1cccc(/C=C/C(=O)c2ccc[nH]2)c1 | 0 | ? | ? | 0 | ? | -93
CC(C)N(Cc1ccccc1)C(=O)COC(=O)/C=C/c1cnc2ccccc2n1 | 0 | 0 | 0 | 0 | 0 | -201
COc1ccc(NCc2cccn2-c2nnc(N3CCOCC3)s2)cc1OC | - | - | 0 | - | ? | -
CCOC(=O)c1c(NC(=O)/C=C/c2ccccc2)sc2c1CCCC2 | - | - | 0 | - | 0 | -
O=C(Nc1ncccn1)c1ccc([N+](=O)[O-])o1 | ? | 0 | ? | ? | ? | -90
CCCN1CCN(CC(=O)NCC(=O)Nc2cccc(C)c2C)CC1 | 0 | 0 | 0 | 0 | 0 | 0
COc1ccc(C2=Nc3ccccc3N(C(=O)c3ccc(C(F)(F)F)cc3)C2C(=O)Nc2ccc3c(c2)OCCO3)cc1 (configuration not stated) | 0 | - | 0 | 0 | 0 | 0
COc1ccc(Nc2ncc(C(=O)N3CCN(c4ccc(F)cc4)CC3)c3ccccc23)cc1 | 0 | 20.6µM | 23.1µM | 0 | 5.17µM | -59.5
COc1cc(OC)c(NC(c2nnc(-c3ccccc3)o2)c2ccc(F)cc2Cl)cc1Cl (configuration not stated) | - | - | ? | - | 18µM | -
CCN(CC)S(=O)(=O)c1ccc(Cl)c(NC(=O)COc2ccccc2[N+](=O)[O-])c1 | ? | ? | ? | ? | 23µM | 0
CCOc1ccccc1NC(=O)c1c(NC(=O)COc2ccccc2)sc2c1CCCC2 | - | - | 0 | - | 0 | -
